According to the supplement of paper PMC6805474:

Columns and labels:
[1] = tested on: Schistosoma mansoni schistosomula (LE); test: XTT viability relative to DMSO control; higher = more viable (less active); settings: 72 h; 10 µM
Description: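 XTT/PMS was then added for a further 24 h (72 h total) and A450 was read. % viability = (sample - heat-killed control)/(DMSO control - heat-killed control) x 100, from duplicate wells in two independent experiments.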

[2] = tested on: Schistosoma mansoni schistosomula (NMRI); test: phenotypic severity score (0-4); higher = more antischistosomal effect, active = 2 or more; settings: 10 µM
[3] = tested on: Schistosoma mansoni schistosomula (Liberian); test: drug effect (1 - score/DMSO control score) (fraction); higher = more antischistosomal effect, active = 0.5 or more; extreme values may be limits of the assay; settings: 10 µM
Outline: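 A plate was valid only if its 0.1% DMSO wells averaged a score of at least 2. Those wells ran beside duplicate wells in which 50 Liberian-strain Schistosoma mansoni schistosomula each, transformed mechanically from cercariae and pre-incubated at least 12 h, met 10 µM compound in Medium 199 with 5% FCS at 37 °C, 5% CO2. Scoring was visual at 10× at 24, 48 and 72 h, from 3 (normal) to 0 (dead) in quarter-point steps. Drug effect was derived from the mean test-well score against the mean DMSO-well score, with negatives set to zero.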
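Throughout, for phenotypic severity score (0-4): visual microscopic scoring of shape, motility and density changes versus 0.5% DMSO solvent controls, one point per descriptor, degeneracy or death scored 4, mean of duplicate wells.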

CC(C)n1ncc2c(C(=O)NCC(c3cccs3)N3CCOCC3)cc(-c3ccccc3)nc21 (configuration not stated)
inactive: phenotypic severity score ([2]; 48 h) 0 | phenotypic severity score ([2]; 72 h) 1 | drug effect ([3]; 24 h) 0.273 | drug effect ([3]; 72 h) 0.4
active: phenotypic severity score ([2]; 24 h) 2 | drug effect ([3]; 48 h) 0.5
71.6%: XTT viability [1]

O=C(Nc1nnc(-c2ccc(Cl)s2)o1)c1ccc(Cl)s1
inactive: drug effect ([3]; 24 h) < 0 | drug effect ([3]; 48 h) < 0 | drug effect ([3]; 72 h) < 0
active: phenotypic severity score ([2]; 24 h) 2 | phenotypic severity score ([2]; 48 h) 4 | phenotypic severity score ([2]; 72 h) 4
-3.4%: XTT viability [1]

CCOc1ccc(OCC(=O)Nc2cc(C)cc(C)c2)cc1
67%: XTT viability [1]
inactive: phenotypic severity score ([2]; 24 h) 0 | phenotypic severity score ([2]; 48 h) 0 | phenotypic severity score ([2]; 72 h) 0 | drug effect ([3]; 24 h) 0.0909 | drug effect ([3]; 48 h) 0.05 | drug effect ([3]; 72 h) 0.158

Cc1cc(C(=O)Nc2ccc(-c3ccccc3)cc2)no1
90.7%: XTT viability [1]
inactive: phenotypic severity score ([2]; 24 h) 0 | phenotypic severity score ([2]; 48 h) 0 | phenotypic severity score ([2]; 72 h) 0 | drug effect ([3]; 24 h) 0.1 | drug effect ([3]; 48 h) 0.0811 | drug effect ([3]; 72 h) 0.111

CC(C)(C(=O)Nc1ccc(F)cc1)n1cc(-c2ccccc2F)cn1
inactive: phenotypic severity score ([2]; 24 h) 0 | phenotypic severity score ([2]; 48 h) 0 | phenotypic severity score ([2]; 72 h) 0 | drug effect ([3]; 24 h) 0.135 | drug effect ([3]; 48 h) 0.111 | drug effect ([3]; 72 h) < 0
128%: XTT viability [1]

CC[P](CC)(CC)=[Au][S][C@H]1O[C@@H](COC(C)=O)[C@H](OC(C)=O)[C@@H](OC(C)=O)[C@@H]1OC(C)=O
203%: XTT viability [1]
active: phenotypic severity score ([2]; 24 h) 4 | phenotypic severity score ([2]; 48 h) 4 | phenotypic severity score ([2]; 72 h) 4 | drug effect ([3]; 24 h) 1 | drug effect ([3]; 48 h) 1 | drug effect ([3]; 72 h) 1

CC1=Nc2ccc(Cl)cc2C(O)(c2ccc(C)cc2)N1CCN1CCCCC1 (configuration not stated)
inactive: phenotypic severity score ([2]; 24 h) 0 | phenotypic severity score ([2]; 48 h) 0 | phenotypic severity score ([2]; 72 h) 0 | drug effect ([3]; 24 h) < 0 | drug effect ([3]; 48 h) 0.188 | drug effect ([3]; 72 h) 0.375
-4.23%: XTT viability [1]

c1ccc(-c2cc(N3CCCCC3)c3ccccc3n2)nc1
59.9%: XTT viability [1]
inactive: phenotypic severity score ([2]; 24 h) 1 | phenotypic severity score ([2]; 48 h) 0 | phenotypic severity score ([2]; 72 h) 1 | drug effect ([3]; 24 h) 0.15 | drug effect ([3]; 48 h) 0.243 | drug effect ([3]; 72 h) 0.389

CNC(=O)C1Cc2c([nH]c3cc(Cl)ccc23)C2(CCN(CCc3ccccc3)CC2)N1 (configuration not stated)
inactive: phenotypic severity score ([2]; 24 h) 0 | phenotypic severity score ([2]; 48 h) 0 | phenotypic severity score ([2]; 72 h) 0 | drug effect ([3]; 24 h) 0.1 | drug effect ([3]; 72 h) 0.394
active: drug effect ([3]; 48 h) 0.514
13.4%: XTT viability [1]

O=C(NCCc1ccccc1)c1cc(-c2cccnc2)cnc1NCC1CC1
active: phenotypic severity score ([2]; 48 h) 2 | drug effect ([3]; 48 h) 0.514 | drug effect ([3]; 72 h) 0.576
inactive: phenotypic severity score ([2]; 24 h) 0 | phenotypic severity score ([2]; 72 h) 0 | drug effect ([3]; 24 h) 0.2
85.9%: XTT viability [1]

O=C(Nc1nnc(S)s1)c1cc(Br)ccc1Cl
inactive: phenotypic severity score ([2]; 24 h) 0 | phenotypic severity score ([2]; 48 h) 0 | phenotypic severity score ([2]; 72 h) 0 | drug effect ([3]; 24 h) 0.05 | drug effect ([3]; 48 h) 0.027 | drug effect ([3]; 72 h) 0.0909
91.7%: XTT viability [1]

CCCCN(CCCC)c1c(C#N)cc(S(=O)(=O)Nc2ccccc2)cc1C#N
40.5%: XTT viability [1]
inactive: phenotypic severity score ([2]; 24 h) 0 | phenotypic severity score ([2]; 48 h) 0 | phenotypic severity score ([2]; 72 h) 0 | drug effect ([3]; 24 h) 0.15 | drug effect ([3]; 48 h) 0.135 | drug effect ([3]; 72 h) 0.273

Cc1[nH]c2ccccc2c1C(c1cccs1)N1CCN(C)CC1 (configuration not stated)
active: phenotypic severity score ([2]; 24 h) 3 | phenotypic severity score ([2]; 48 h) 4 | phenotypic severity score ([2]; 72 h) 4 | drug effect ([3]; 24 h) 1 | drug effect ([3]; 48 h) 1 | drug effect ([3]; 72 h) 1
6.43%: XTT viability [1]

COc1cc(OC)cc(C(=O)NCC2Cc3cc(Cl)cc(-c4ccncc4)c3O2)c1 (configuration not stated)
153%: XTT viability [1]
inactive: phenotypic severity score ([2]; 24 h) 0 | phenotypic severity score ([2]; 48 h) 0 | phenotypic severity score ([2]; 72 h) 0 | drug effect ([3]; 24 h) 0.1 | drug effect ([3]; 48 h) 0.189 | drug effect ([3]; 72 h) 0.152

Cc1ccccc1C(=O)N1N=C(Nc2ccccc2)SC1(C)C
active: phenotypic severity score ([2]; 48 h) 2
88.7%: XTT viability [1]
inactive: phenotypic severity score ([2]; 24 h) 1 | phenotypic severity score ([2]; 72 h) 0 | drug effect ([3]; 24 h) 0.0455 | drug effect ([3]; 48 h) 0.1 | drug effect ([3]; 72 h) 0.158

NCCCC(N)(C(=O)O)C(F)F (configuration not stated)
inactive: phenotypic severity score ([2]; 24 h) 0 | phenotypic severity score ([2]; 48 h) 0 | phenotypic severity score ([2]; 72 h) 0 | drug effect ([3]; 24 h) 0.15 | drug effect ([3]; 48 h) 0.135 | drug effect ([3]; 72 h) 0.222
87.1%: XTT viability [1]

Nc1ncnc2[nH]nc(Cc3cccc4ccccc34)c12
inactive: phenotypic severity score ([2]; 24 h) 1 | drug effect ([3]; 24 h) 0.243 | drug effect ([3]; 48 h) 0.333
94.1%: XTT viability [1]
active: phenotypic severity score ([2]; 48 h) 2 | phenotypic severity score ([2]; 72 h) 3 | drug effect ([3]; 72 h) 0.562

CCc1ccc([C@@H]2C[C@H](C(F)(F)F)n3ncc(C(=O)NCc4ccc(OC)cc4)c3N2)cc1
inactive: phenotypic severity score ([2]; 24 h) 1 | phenotypic severity score ([2]; 48 h) 1 | phenotypic severity score ([2]; 72 h) 0 | drug effect ([3]; 24 h) 0.1 | drug effect ([3]; 48 h) 0.111 | drug effect ([3]; 72 h) 0.0556
99.5%: XTT viability [1]

CCN(CC)S(=O)(=O)c1ccc(C(=O)Nc2cc(C)nn2-c2nc(C)c(C)c(=O)[nH]2)cc1
inactive: phenotypic severity score ([2]; 24 h) 0 | phenotypic severity score ([2]; 48 h) 0 | phenotypic severity score ([2]; 72 h) 0 | drug effect ([3]; 24 h) 0.1 | drug effect ([3]; 48 h) < 0 | drug effect ([3]; 72 h) < 0
80.6%: XTT viability [1]

COc1cc(NC(C)CCCN)c2ncccc2c1 (configuration not stated)
inactive: phenotypic severity score ([2]; 24 h) 0 | phenotypic severity score ([2]; 48 h) 0 | phenotypic severity score ([2]; 72 h) 0 | drug effect ([3]; 24 h) < 0 | drug effect ([3]; 48 h) 0.135 | drug effect ([3]; 72 h) 0.333
77.4%: XTT viability [1]

FC(F)(F)c1nnc2ccc(Cl)nn12
84%: XTT viability [1]
inactive: phenotypic severity score ([2]; 24 h) 1 | phenotypic severity score ([2]; 48 h) 0 | phenotypic severity score ([2]; 72 h) 0 | drug effect ([3]; 24 h) 0.2 | drug effect ([3]; 48 h) 0.189 | drug effect ([3]; 72 h) 0.333
